1 compound from PubChem BioAssay AID2284087 (EPA ToxCast) can be followed below.

The structures appear in SMILES notation. Active and inactive are the calls of the source. The calls were made as follows: active = hit-call score of the fitted dose curve at least 0.9, where 1 is the maximum; inactive = score below 0.9.

Chain of human Flt-1 (VEGFR1) (FLT1) Receptor Tyrosine Kinase, FLT1 (gene 2321) (P17948 whole entry, looked up): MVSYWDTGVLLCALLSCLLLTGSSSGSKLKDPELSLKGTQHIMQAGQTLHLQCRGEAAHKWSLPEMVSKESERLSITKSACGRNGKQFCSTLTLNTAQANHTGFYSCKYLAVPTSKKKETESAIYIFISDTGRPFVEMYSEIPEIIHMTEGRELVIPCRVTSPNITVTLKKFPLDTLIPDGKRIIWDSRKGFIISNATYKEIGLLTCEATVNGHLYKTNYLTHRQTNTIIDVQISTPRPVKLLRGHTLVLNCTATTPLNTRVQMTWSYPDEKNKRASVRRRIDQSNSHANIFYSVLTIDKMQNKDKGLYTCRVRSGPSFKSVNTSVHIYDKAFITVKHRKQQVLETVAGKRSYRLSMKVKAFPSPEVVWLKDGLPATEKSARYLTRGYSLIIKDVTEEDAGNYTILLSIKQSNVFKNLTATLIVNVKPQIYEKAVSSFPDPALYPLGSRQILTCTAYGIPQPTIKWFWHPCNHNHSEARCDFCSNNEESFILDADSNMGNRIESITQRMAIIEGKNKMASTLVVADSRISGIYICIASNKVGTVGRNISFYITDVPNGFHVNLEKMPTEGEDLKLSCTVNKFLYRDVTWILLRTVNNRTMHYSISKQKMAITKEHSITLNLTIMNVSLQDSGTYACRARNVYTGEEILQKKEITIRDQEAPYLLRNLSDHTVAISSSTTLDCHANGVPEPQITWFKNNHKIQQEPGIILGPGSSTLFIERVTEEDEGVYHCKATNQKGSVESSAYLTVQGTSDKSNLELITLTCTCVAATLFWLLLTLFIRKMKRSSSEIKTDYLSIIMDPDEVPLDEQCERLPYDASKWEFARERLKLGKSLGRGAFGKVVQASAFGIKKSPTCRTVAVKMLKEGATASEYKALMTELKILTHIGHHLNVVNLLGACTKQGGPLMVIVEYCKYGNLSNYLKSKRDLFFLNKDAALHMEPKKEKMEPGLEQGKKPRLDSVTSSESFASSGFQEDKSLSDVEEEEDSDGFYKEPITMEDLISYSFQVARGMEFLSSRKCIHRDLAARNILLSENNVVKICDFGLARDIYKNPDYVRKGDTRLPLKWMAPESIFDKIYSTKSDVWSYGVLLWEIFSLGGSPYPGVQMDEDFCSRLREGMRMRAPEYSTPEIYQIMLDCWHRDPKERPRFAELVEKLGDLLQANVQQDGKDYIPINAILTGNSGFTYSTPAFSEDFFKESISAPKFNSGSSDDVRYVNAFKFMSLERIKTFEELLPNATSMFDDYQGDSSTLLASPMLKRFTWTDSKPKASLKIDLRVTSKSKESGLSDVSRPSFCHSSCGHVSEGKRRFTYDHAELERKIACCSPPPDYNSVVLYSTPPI

For the assay, the target named is human Flt-1 (VEGFR1) (FLT1) Receptor Tyrosine Kinase, FLT1 (gene 2321) (UniProt P17948). The experiment in a line: ERF_FR_ENZ_hFLT1: Eurofins (ERF) Enzymatic Radiometric [Km ATP] KinaseProfiler LeadHunter Assay for human Flt-1 (VEGFR1) (FLT1) Receptor Tyrosine Kinase. As for the experimental part:
ERF_FR_ENZ_hFLT1 is a biochemical, single-readout assay that uses extracted gene-proteins in a cell-free assay. Measurements were taken 0.25 hour after chemical dosing in a 96-well plate. See Flt-1 (VEGFR1) Human RTK Kinase Enzymatic LANCE Assay [Km ATP], Cerep.ERF_FR_ENZ_hFLT1 is an assay component calculated from the ERF_FR_ENZ_hFLT1 assay. It is designed to measure enzyme activity using a type of enzyme reporter as detected by fluorescence intensity with LANCE technology.Data from the assay component ERF_FR_ENZ_hFLT1 was analyzed at the assay endpoint, ERF_FR_ENZ_hFLT1, in the positive analysis fitting direction relative to DMSO as the negative control and baseline of activity. Using a type of enzyme reporter, loss-of-signal activity can be used to understand changes in enzymatic activity as they relate to gene FLT1. To generalize the intended target to other relatable targets, this assay endpoint is annotated to the kinase intended target family, where the subfamily is receptor tyrosine kinase.
Flt1 (h) is incubated with 8 mM MOPS pH 7.0, 0.2 mM EDTA, 250 uM […], 10 mM MgAcetate and [g- 33P]-ATP (specific activity and concentration as required). The reaction is initiated by the addition of the Mg/ATP mix. After incubation for 40 minutes at room temperature, the reaction is stopped by the addition of phosphoric acid to a concentration of 0.5%. […]
`O=C(/C=C/c1ccc(O)cc1)CC(=O)/C=C/c1ccc(O)cc1`: the call was inactive.
